Test [1] is described as follows: NCI Yeast Anticancer Drug Screen. Data for the rad50 strain (AID 155).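 Further: 0% = growth of vehicle-only cultures of the same strain.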 Conditions: S. cerevisiae rad50 strain growth inhibition, active compounds read high. An outline of the steps:
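DNA repair mutant yeast, compound exposure, growth read-out; inhibition is taken relative to vehicle.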

Test [2] is described as follows: NCI Yeast Anticancer Drug Screen. Data for the mec2-1 strain (AID 157). Conditions: S. cerevisiae mec2-1 strain, active compounds read high. An outline of the steps:
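Yeast mec2-1 mutant treated with compound. Readout: growth inhibition vs vehicle controls.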

Test [3] can be described thus: NCI Yeast Anticancer Drug Screen. Data for the sgs1 mgt1 strain (AID 161).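 Further: 0% = growth of cultures given vehicle only.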 Conditions: S. cerevisiae sgs1 mgt1 strain, active compounds read high. In a few lines:
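Genetically altered yeast, compound exposure, growth inhibition relative to vehicle.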

Test [4] is described as follows: NCI Yeast Anticancer Drug Screen. Data for the cln2 rad14 strain (AID 165).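 Further: 0% = growth equal to vehicle treated cultures.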 Conditions: S. cerevisiae cln2 rad14 strain, active compounds read high. An outline of the steps:
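cln2 rad14 yeast strain; compound exposure; growth inhibition read vs vehicle controls.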

Test [5] in a line: NCI Yeast Anticancer Drug Screen. Data for the bub3 strain (AID 167). Conditions: S. cerevisiae bub3 mutant strain, active compounds read high. An outline of the steps: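 In this screen, a yeast mutant lacking normal mitotic checkpoint function is challenged with compound. Relative growth versus vehicle gives the inhibition value.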
Test [6] can be described thus: NCI Yeast Anticancer Drug Screen. Data for the mlh1 rad18 strain (AID 175). Conditions: S. cerevisiae mlh1 rad18 strain growth inhibition, active compounds read high. In a few lines:
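Yeast w/ defined DNA-repair lesions; compound exposure; growth vs vehicle controls → % inhibition.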

Setting [7] is: at 5.0 µM (retest, dose inferred, filed as 0.5).
Where [8] appears, read: at 50.0 µM (retest, dose inferred, filed as 5.0).

The structures appear in SMILES notation. About 79,000 compounds went through this panel and 15% of them were active in at least one assay; those are over-represented in the sample as a whole. Values without a mark were called inactive. Activity calls are given as the source filed them. No stated cut-off is given here; in the data, active means growth inhibition above about 70%; inactive means the rest.

With `COC(=O)N/N=C(\C)C(CN1CCOCC1)C(c1ccccc1)c1cc2ccccc2oc1=O` (stereo not given), the growth inhibition in test [1] (setting [7]) was 10%; in test [1] (setting [8]), 57%; in test [1] (at 50.0 µM), -0.75%; in test [2] (setting [7]), -4%; in test [2] (setting [8]) it was 56%; in test [2] (at 50.0 µM), 7.15%. Moreover, the growth inhibition in test [3] (setting [7]) was 14%; in test [3] (setting [8]), 64%; in test [3] (at 50.0 µM), -5.55%; in test [4] (setting [7]) it was 14%; in test [4] (setting [8]) it was 70% (active); in test [4] (at 50.0 µM), 10.9%. The growth inhibition in test [5] (setting [7]) is 21%; in test [5] (setting [8]) it was 74% (active); in test [5] (at 50.0 µM), 8.15%; in test [6] (setting [7]), 7%; in test [6] (setting [8]) it was 61%; in test [6] (at 50.0 µM), 2.25%.

For `CCC(=O)OC1CCC(C2CCCCC2)CC1` (stereo not given), the growth inhibition in test [1] (setting [7]) was 3%; in test [1] (setting [8]), 8%; in test [1] (at 50.0 µM), -4.95%; in test [2] (setting [7]), 1%; in test [2] (setting [8]), 2%; in test [2] (at 50.0 µM) it was -9.55%. Besides, the growth inhibition was 2% in test [3] (setting [7]); 5% in test [3] (setting [8]); 16.7% in test [3] (at 50.0 µM); 5% in test [4] (setting [7]); 7% in test [4] (setting [8]); -21.2% in test [4] (at 50.0 µM). Moreover, the growth inhibition was 65% in test [5] (setting [7]); 70% (active) in test [5] (setting [8]); 61.1% in test [5] (at 50.0 µM); 4% in test [6] (setting [7]); 10% in test [6] (setting [8]); 36.8% in test [6] (at 50.0 µM).

`COc1ccc(CSC(=S)Nc2ccc(Cl)c([N+](=O)[O-])c2)cc1`: the growth inhibition is 48% in test [1] (setting [7]); 92% (active) in test [1] (setting [8]); 88.5% (active) in test [1] (at 50.0 µM); 50% in test [2] (setting [7]); 95% (active) in test [2] (setting [8]); 77.1% (active) in test [2] (at 50.0 µM). The growth inhibition in test [3] (setting [7]) was 56%; in test [3] (setting [8]) it was 99% (active); in test [3] (at 50.0 µM), 88.4% (active); in test [4] (setting [7]), 43%; in test [4] (setting [8]), 97% (active); in test [4] (at 50.0 µM) it was 9%. The growth inhibition was 77% (active) in test [5] (setting [7]); 99% (active) in test [5] (setting [8]); 21.5% in test [5] (at 50.0 µM); 79% (active) in test [6] (setting [7]); 98% (active) in test [6] (setting [8]); 94.1% (active) in test [6] (at 50.0 µM).

As to `C=CC(=O)Oc1ccccc1/C=C/C(=O)CCCCCC`, the growth inhibition in test [1] (setting [7]) is 37%; in test [1] (setting [8]) it was 95% (active); in test [1] (at 50.0 µM), 96.5% (active); in test [2] (setting [7]), 4%; in test [2] (setting [8]), 98% (active); in test [2] (at 50.0 µM), 97.5% (active). In addition, the growth inhibition was 14% in test [3] (setting [7]); 88% (active) in test [3] (setting [8]); 97.5% (active) in test [3] (at 50.0 µM); -2% in test [4] (setting [7]); 72% (active) in test [4] (setting [8]); 62.8% in test [4] (at 50.0 µM). The growth inhibition in test [5] (setting [7]) is 0%; in test [5] (setting [8]), 95% (active); in test [5] (at 50.0 µM), 83.1% (active); in test [6] (setting [7]), 4%; in test [6] (setting [8]), 95% (active); in test [6] (at 50.0 µM), 96% (active).

Turning to `O/N=C\c1ccc(-c2ccccc2)cc1`, the growth inhibition is -17% in test [1] (setting [7]); 87% (active) in test [1] (setting [8]); 74% (active) in test [1] (at 50.0 µM); -13% in test [2] (setting [7]); 64% in test [2] (setting [8]); 47.6% in test [2] (at 50.0 µM). Moreover, the growth inhibition in test [3] (setting [7]) is -8%; in test [3] (setting [8]), 88% (active); in test [3] (at 50.0 µM), 87% (active); in test [4] (setting [7]), 17%; in test [4] (setting [8]), 67%; in test [4] (at 50.0 µM), 51.1%. Moreover, the growth inhibition in test [5] (setting [7]) is 2%; in test [5] (setting [8]), 83% (active); in test [5] (at 50.0 µM) it was 77.7% (active); in test [6] (setting [7]) it was 6%; in test [6] (setting [8]), 91% (active); in test [6] (at 50.0 µM) it was 49.6%.

As for `OC(CBr)C[n+]1cccc2cc(Cl)ccc21` (stereo not given), the growth inhibition in test [1] (setting [7]) is 6%; in test [1] (setting [8]) it was 5%; in test [1] (at 50.0 µM), -40%; in test [2] (setting [7]), 1%; in test [2] (setting [8]) it was 3%; in test [2] (at 50.0 µM) it was -13.4%. Further, the growth inhibition in test [3] (setting [7]) was -1%; in test [3] (setting [8]), 9%; in test [3] (at 50.0 µM), -28.6%; in test [4] (setting [7]) it was -1%; in test [4] (setting [8]), -6%; in test [4] (at 50.0 µM), 39.8%. Besides, the growth inhibition in test [5] (setting [7]) was -1%; in test [5] (setting [8]) it was 6%; in test [5] (at 50.0 µM), 2.8%; in test [6] (setting [7]), 2%; in test [6] (setting [8]) it was -2%; in test [6] (at 50.0 µM), -5.8%.

Regarding `O=C(Nc1ccc(Cl)cc1)NS(=O)(=O)c1ccc2c(c1)CCC2`, the growth inhibition in test [1] (setting [7]) is -18%; in test [1] (setting [8]), 35%; in test [1] (at 50.0 µM), 59.2%; in test [2] (setting [7]), -40%; in test [2] (setting [8]) it was 16%; in test [2] (at 50.0 µM) it was 39.4%. Also, the growth inhibition in test [3] (setting [7]) is -30%; in test [3] (setting [8]), 57%; in test [3] (at 50.0 µM) it was 69.8%; in test [4] (setting [7]) it was -23%; in test [4] (setting [8]) it was 38%; in test [4] (at 50.0 µM), 59%. Besides, the growth inhibition in test [5] (setting [7]) was -14%; in test [5] (setting [8]) it was 62%; in test [5] (at 50.0 µM), 30.4%; in test [6] (setting [7]), -47%; in test [6] (setting [8]) it was 27%; in test [6] (at 50.0 µM), 45.6%.

As for `N=C(N)c1ccc(-c2ccc(-c3ccc(C(=N)N)cc3)o2)cc1`, the growth inhibition was 17% in test [1] (setting [7]); 88% (active) in test [1] (setting [8]); 94.8% (active) in test [1] (at 50.0 µM); -6% in test [2] (setting [7]); 52% in test [2] (setting [8]); 89% (active) in test [2] (at 50.0 µM). In addition, the growth inhibition was 1% in test [3] (setting [7]); 61% in test [3] (setting [8]); 90.3% (active) in test [3] (at 50.0 µM); -2% in test [4] (setting [7]); 35% in test [4] (setting [8]); 75.5% (active) in test [4] (at 50.0 µM). The growth inhibition in test [5] (setting [7]) is 4%; in test [5] (setting [8]), 62%; in test [5] (at 50.0 µM) it was 92.8% (active); in test [6] (setting [7]) it was -10%; in test [6] (setting [8]), 76% (active); in test [6] (at 50.0 µM), 92.2% (active).

On to `Oc1ccc2c(ccc3ccccc32)c1`, for which the growth inhibition in test [1] (setting [7]) was 1%; in test [1] (setting [8]), 98% (active); in test [1] (at 50.0 µM), 97.5% (active); in test [2] (setting [7]) it was -4%; in test [2] (setting [8]), 100% (active); in test [2] (at 50.0 µM) it was 97.3% (active). Further, the growth inhibition is 0% in test [3] (setting [7]); 91% (active) in test [3] (setting [8]); 99.4% (active) in test [3] (at 50.0 µM); -3% in test [4] (setting [7]); 99% (active) in test [4] (setting [8]); 99% (active) in test [4] (at 50.0 µM). The growth inhibition was 4% in test [5] (setting [7]); 88% (active) in test [5] (setting [8]); 99% (active) in test [5] (at 50.0 µM); -1% in test [6] (setting [7]); 99% (active) in test [6] (setting [8]); 99.2% (active) in test [6] (at 50.0 µM).

In the case of `Nc1nc(-c2cc3cc(Cl)ccc3o2)cs1`, the growth inhibition in test [1] (setting [7]) was 47%; in test [1] (setting [8]) it was 75% (active); in test [1] (at 50.0 µM), 1.1%; in test [2] (setting [7]), 34%; in test [2] (setting [8]), 61%; in test [2] (at 50.0 µM), -6.7%. Also, the growth inhibition is 39% in test [3] (setting [7]); 75% (active) in test [3] (setting [8]); 24.4% in test [3] (at 50.0 µM); 35% in test [4] (setting [7]); 50% in test [4] (setting [8]); 15.8% in test [4] (at 50.0 µM). For the same compound, the growth inhibition in test [5] (setting [7]) is 46%; in test [5] (setting [8]) it was 71% (active); in test [5] (at 50.0 µM) it was 43.7%; in test [6] (setting [7]) it was 51%; in test [6] (setting [8]), 79% (active); in test [6] (at 50.0 µM), -4.25%.

The values are drawn from PubChem BioAssay (NCI).
